From PubChem BioAssay (EPA / NIEHS) come the findings set out here.

Calls of active or inactive are those of the source. Rule for the calls: active = hit-call score of the fitted dose curve at least 0.9, where 1 is the maximum; inactive = score below 0.9.

A word on the AC50: it is the concentration at which the activity in the assay is half-maximal.

In the first assay the target is Hepatocyte nuclear factor 3-beta (Homo sapiens) (UniProt Q9Y261). As to the kind of experiment: ATG_FoxA2_CIS: Attagene CIS-FACTORIAL HepG2 Assay for human Forkhead box A2 (FOXA2) (AID 2282942). As to conditions: HepG2 cis-reporter transcription factor activity, 24 h; actives raise or lower the signal. The method, boiled down: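 Transient MRTU transfection of HepG2 liver cells; 24 h treatment; total RNA → oligo(dT) RT → PCR → FAM primer extension → HpaI cut → CE. Bidirectional fit vs DMSO.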
Sequence of Hepatocyte nuclear factor 3-beta (Homo sapiens) (Q9Y261 whole entry, looked up): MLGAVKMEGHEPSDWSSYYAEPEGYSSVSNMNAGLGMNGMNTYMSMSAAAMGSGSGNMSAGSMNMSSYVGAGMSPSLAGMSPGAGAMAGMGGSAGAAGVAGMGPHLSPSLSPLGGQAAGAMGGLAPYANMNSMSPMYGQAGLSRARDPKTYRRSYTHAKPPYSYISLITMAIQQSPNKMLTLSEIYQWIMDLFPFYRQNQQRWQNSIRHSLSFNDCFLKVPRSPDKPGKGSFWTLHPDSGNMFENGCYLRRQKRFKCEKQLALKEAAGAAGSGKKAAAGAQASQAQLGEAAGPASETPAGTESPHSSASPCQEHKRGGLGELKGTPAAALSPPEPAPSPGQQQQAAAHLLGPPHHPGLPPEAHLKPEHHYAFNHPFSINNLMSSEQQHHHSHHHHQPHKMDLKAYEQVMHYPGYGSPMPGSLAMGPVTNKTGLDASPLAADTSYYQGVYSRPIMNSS
In the case of `C=CC(=O)[O][Sn]([CH2]CCC)([CH2]CCC)[CH2]CCC`, the AC50 was 0.694 µM (active). Turning to `O=S(=O)(C(Cl)(Cl)Cl)C(Cl)(Cl)Cl`, the result was inactive. For `COC(=O)c1cc(Oc2ccc(Cl)cc2Cl)ccc1[N+](=O)[O-]`, the result was inactive. In the case of `CC(C)(c1ccc(O)c(-c2ccccc2)c1)c1ccc(O)c(-c2ccccc2)c1`, the outcome was inactive. The same measure, in the same setting: as for `Clc1cc(C(Cl)(Cl)Cl)cnc1Cl`, the entry is “inactive”; as for `CCOC(=O)OC1=C(c2cc(C)ccc2C)C(=O)NC12CCC(OC)CC2` (stereo unspecified), “inactive”; as for `CCCSP(=S)(OCC)Oc1ccc(SC)cc1` (stereo unspecified), “inactive”. Consider `CN(C1CCCCC1)C1CCCCC1`, for which the call was inactive. The same measure, in the same setting: as for `ClCCN1CCOCC1`, the entry is “inactive”; as for `FC(F)OCC(F)(F)C(F)(F)F`, “inactive”; as for `N#Cc1ccccc1N`, “inactive”. `[F][Sn]([c]1ccccc1)([c]1ccccc1)[c]1ccccc1`: the AC50 was 0.892 µM (active). Turning to `C[As+](C)(C)CC(=O)[O-]`, the compound was classed as inactive. Still for that read-out and setting: as for `O=C(Nc1ccc(Br)cc1)c1cc(Br)cc(Br)c1O`, the entry is “inactive”; as for `O=[N+]([O-])c1ccc(Cl)c([N+](=O)[O-])c1`, “inactive”.

As to `CC(=Cc1ccccc1)[N+](=O)[O-]`, the compound was classed as inactive. On the same count and under the same terms, as for `CCOc1ccc(N)cc1`, the entry is “inactive”.

System in the next assay: not listed separately
The assay can be described thus: ATG_FoxO_CIS: Attagene CIS-FACTORIAL HepG2 Assay for human Forkhead box O (FoxO) (AID 2282943). As to conditions: HepG2 Attagene cis-reporter, FoxO element, mRNA; actives raise or lower the signal. The method, boiled down: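 Transfected HepG2 reporter cells exposed to test chemical for 24 h; reporter RNA measured by reverse transcription, PCR and fluorescent capillary electrophoresis; curves fitted for increases and decreases against DMSO.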
As to `CCCCCCCCCCBr`, the outcome was inactive.

Consider `N#CCCC(Br)(C#N)CBr` (stereo unspecified), for which the compound was called inactive. Turning to `O=C(NC(=O)c1c(F)cccc1F)Nc1cc(Cl)c(Oc2ncc(C(F)(F)F)cc2Cl)c(Cl)c1`, the compound was classed as inactive. Still for that read-out and setting: as for `C=C(C)[C@@H]1CC=C(C=O)CC1`, the entry is “inactive”. `Cc1cc(SCc2sc(-c3ccc(C(F)(F)F)c(F)c3)nc2C)ccc1OCC(=O)O`: the outcome was inactive. `ClCc1ccccc1CCl`: the compound was called inactive.

In the case of `N#Cc1ccc(Cl)cc1`, the outcome was inactive. On to `C[N+](C)(C)Cc1ccccc1`, for which the call was inactive. For `O=C1C=CC(=O)c2ccccc21`, the outcome was inactive. On the same count and under the same terms, as for `CC(O)(CS(=O)(=O)c1ccc(F)cc1)C(=O)Nc1ccc(C#N)c(C(F)(F)F)c1` (stereo unspecified), the entry is “inactive”; as for `CCOC(=O)CC(=O)CCl`, “inactive”; as for `O=C(NC(=O)c1c(F)cccc1F)Nc1cc(Cl)c(OC(F)(F)C(F)C(F)(F)F)cc1Cl` (stereo unspecified), “inactive”. `C=CC(=O)NC(C)(C)CC(C)=O`: the compound was classed as inactive.

With `CC(C)CP(=S)(S)CC(C)C`, the result was inactive. For the compound `Cc1cc(C(F)(C(F)(F)F)C(F)(F)F)ccc1NC(=O)c1cccc(I)c1C(=O)NC(C)(C)CS(C)(=O)=O`, the outcome was inactive. Regarding `O=S1OC[C@@H]2[C@H](CO1)[C@]1(Cl)C(Cl)=C(Cl)[C@@]2(Cl)C1(Cl)Cl` (stereo partly specified), the call was inactive. Same read-out and setting: as for `CC1(C)[C@H](/C=C2\CCSC2=O)[C@@H]1C(=O)OCc1coc(Cc2ccccc2)c1`, the entry is “inactive”; as for `CNC(=O)CSP(=O)(OC)OC`, “inactive”.

Take `c1csc(-c2ccc(-c3cccs3)s2)c1`: the result was inactive. Take `C1CCC(C2CCCCC2)CC1`: the compound was classed as inactive. Same read-out and setting: as for `NC(=O)c1ccc(N)nc1`, the entry is “inactive”; as for `CC(F)(F)CC(F)(F)F`, “inactive”; as for `C=CC(=O)[O][Sn]([CH2]CCC)([CH2]CCC)[CH2]CCC`, “inactive”. The same measure, in the same setting: as for `O=S(=O)(C(Cl)(Cl)Cl)C(Cl)(Cl)Cl`, the entry is “inactive”; as for `COC(=O)c1cc(Oc2ccc(Cl)cc2Cl)ccc1[N+](=O)[O-]`, “inactive”; as for `CC(C)(c1ccc(O)c(-c2ccccc2)c1)c1ccc(O)c(-c2ccccc2)c1`, “inactive”. With `Clc1cc(C(Cl)(Cl)Cl)cnc1Cl`, the call was inactive. The same measure, in the same setting: as for `CCOC(=O)OC1=C(c2cc(C)ccc2C)C(=O)NC12CCC(OC)CC2` (stereo unspecified), the entry is “inactive”; as for `CCCSP(=S)(OCC)Oc1ccc(SC)cc1` (stereo unspecified), “inactive”; as for `CN(C1CCCCC1)C1CCCCC1`, “inactive”. Still for that read-out and setting: as for `ClCCN1CCOCC1`, the entry is “inactive”; as for `FC(F)OCC(F)(F)C(F)(F)F`, “inactive”. Regarding `N#Cc1ccccc1N`, the compound was classed as inactive. For `[F][Sn]([c]1ccccc1)([c]1ccccc1)[c]1ccccc1`, the compound was classed as inactive. On the same count and under the same terms, as for `C[As+](C)(C)CC(=O)[O-]`, the entry is “inactive”; as for `O=C(Nc1ccc(Br)cc1)c1cc(Br)cc(Br)c1O`, “inactive”; as for `O=[N+]([O-])c1ccc(Cl)c([N+](=O)[O-])c1`, “inactive”. For `CC(=Cc1ccccc1)[N+](=O)[O-]`, the AC50 is 11.1 µM (active). Regarding `CCOc1ccc(N)cc1`, the compound was classed as inactive.
